# Laboratory results published in PubChem BioAssay.
# For part of these data: Entries with a potency or affinity are not part of this list. Active and inactive are the calls of the source.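 Rule for the calls, unless noted: active = fitted half-maximal concentration within 10 nM to 100 µM, steepness 0.5 to 2, significant signal drop, low assay interference; inactive = the rest.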
# What was measured:
# [1] = target: Cell division control protein 42 homolog (Homo sapiens) (UniProt P60953); assay: activated mutant Cdc42 GTP-binding inhibitors, dose response, biochemical, multiplex bead flow cytometry, Bodipy-FL-GTP (AID 1333;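 active = fitted half-maximal concentration within the tested dose range, moderate curve steepness, a statistically real signal drop, and little compound fluorescence or tag-binding interference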)
# Chain of Cell division control protein 42 homolog (Homo sapiens) (P60953 whole entry, looked up): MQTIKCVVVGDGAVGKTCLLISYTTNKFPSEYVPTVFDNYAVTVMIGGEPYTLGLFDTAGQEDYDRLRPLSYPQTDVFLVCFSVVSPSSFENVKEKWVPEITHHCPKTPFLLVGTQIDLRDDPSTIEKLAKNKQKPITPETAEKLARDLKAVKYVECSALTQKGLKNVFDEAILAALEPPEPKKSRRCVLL
# [2] = target: Cell division control protein 42 homolog (Homo sapiens) (UniProt P60953); assay: wildtype Cdc42 GTP-binding inhibitors, dose response, biochemical, multiplex bead flow cytometry, Bodipy-FL-GTP (AID 1334;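 active = fitted half-maximal concentration within the tested range, moderate curve steepness, significant signal drop, and little compound fluorescence or bead-linkage interference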); conditions: bead-based flow cytometry, Bodipy-FL-GTP binding to GST-Cdc42; at 100 µM (top of the series) unless noted
# [3] = target: GTPase HRas (Homo sapiens) (UniProt P01112); assay: inhibitors of GTP binding to wildtype Ras, dose response, biochemical, multiplex bead flow cytometry (AID 1335); conditions: bead-based flow cytometry, Bodipy-GTP binding to GST-Ras; at 100 µM (top of the series) unless noted
# Chain of GTPase HRas (Homo sapiens) (P01112 whole entry, looked up): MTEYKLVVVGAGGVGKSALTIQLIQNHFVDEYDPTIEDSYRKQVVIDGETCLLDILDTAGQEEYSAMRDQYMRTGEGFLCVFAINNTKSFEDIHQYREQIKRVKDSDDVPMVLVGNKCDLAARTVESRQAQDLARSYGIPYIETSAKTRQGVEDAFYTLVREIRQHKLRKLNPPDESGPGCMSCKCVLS
# [4] = system: Ras-related protein Rab-7a (dog), GTP binding; assay: Rab7 GTP binding inhibitors, potency, dose response, biochemical, wildtype, multiplex bead flow cytometry (AID 1336; call rule not given here)
# [5] = target: Ras-related C3 botulinum toxin substrate 1 (Homo sapiens) (UniProt P63000); assay: wildtype Rac1 GTP binding inhibitors, dose response, biochemical, multiplex bead flow cytometry (AID 1340;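 active = dose curve with midpoint inside tested range, moderate steepness, plateau gap beyond fit error, low compound glow and bead-link interference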); conditions: GST-Rac1 beads, Bodipy-FL-GTP binding; at 100 µM (top of the series) unless noted
# [6] = target: GTPase HRas (Homo sapiens) (UniProt P01112); assay: activated Ras mutant GTP binding inhibitors, dose response, biochemical, multiplex bead flow cytometry (AID 1341;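 active = dose-response curve with midpoint inside the tested range, moderate steepness, significant amplitude and little compound fluorescence or bead-attachment interference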;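 note: GST-tagged constitutively activated Ras mutant immobilized on beads and multiplexed with other GTPases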)
Structure (SMILES),outcome [1],"fluorescence, percent of control (lower = inhibition) [2] [%]","GTP binding, percent of control [3] [%]",outcome [4],"GTP binding signal, raw median fluorescence (lower = inhibition) (MCF (arbitrary fluorescence units)) [5]",outcome [6]
O=S(=O)(Nc1cc(Sc2ncn[nH]2)c(O)c2ccccc12)c1ccccc1,inactive,31.4,71.9,inactive,155,inactive
Cc1nc2sccn2c1-c1nc(-c2cc3ccccc3o2)cs1,inactive,50.9,57.4,inactive,155,inactive
O=C(O)c1ccc(N2C(=O)/C(=C/c3ccc(-c4ccc([N+](=O)[O-])cc4)o3)C=C2c2ccccc2)cc1,inactive,33.9,77.4,inactive,179,inactive
Cn1c(SCC(=O)Nc2cccc(Br)c2)nnc1-c1cc2ccccc2o1,inactive,101,189,inactive,180,inactive
COc1ccccc1OCCn1cc(C(=O)O)c2ccc(C)cc21,inactive,47.9,184,inactive,55.5,inactive
Cc1cc(-c2nnc3n2N=C(c2ccc(-c4ccccc4)cc2)CS3)n[nH]1,inactive,31.3,72.4,inactive,172,inactive
COc1ccccc1OCCn1cc(C(=O)O)c2cc(Cl)ccc21,inactive,55.3,204,inactive,57.7,inactive
Cc1ccc(NC(=O)CS(=O)(=O)c2c[nH]c3ccccc23)c(C)c1,inactive,46,62.9,inactive,184,inactive
COc1cc(N2CCCC2)c(OC)cc1/C=c1/sc2nc3ccccc3n2c1=O,inactive,76,82,inactive,195,inactive
COc1ccccc1NC(=O)CSc1ccc2nnc(-c3cccnc3)n2n1,inactive,36.4,49,inactive,114,inactive
O=C(NCc1cccs1)c1cccn2c(=O)c3sccc3nc12,inactive,32.6,69.2,inactive,138,inactive
COc1ccc(/C=N/Nc2ncnc3sc4c(c23)CCCC4)cc1O,inactive,30.6,42.8,inactive,112,inactive
CCOc1ccc(-n2c(-c3ccco3)n[nH]c2=S)cc1,inactive,56.1,112,inactive,107,inactive
Cc1nc2cc(C(=O)NCc3ccc4c(c3)OCO4)ccc2n1-c1ccc(Br)cc1,inactive,42.6,62.2,inactive,172,inactive
Cc1cc(C)n2ncc(C(=O)O)c2n1,inactive,35.6,84,inactive,266,inactive
N#Cc1c(=O)c2nc(NCc3ccccc3)ncc2n2ccccc12,inactive,41.3,48.1,inactive,0,inactive
Cc1c(Cl)c([N+](=O)[O-])nn1Cc1ccc(C(=O)N/N=C\c2ccccn2)o1,inactive,38.5,53,inactive,95.4,inactive
COc1ccc(OC)c(CCNCc2ccc(C(=O)O)s2)c1,inactive,58.4,82.2,inactive,35.9,inactive
Clc1cccc(Cl)c1/C=N\Nc1nccs1,inactive,96.7,151,inactive,190,inactive
CCCc1cc(N2CCN(C(=O)c3ccco3)CC2)n2c(nc3ccccc32)c1C#N,inactive,34.7,79,inactive,240,inactive
O=C1OC(c2ccc(F)cc2)=C/C1=C\c1ccc([N+](=O)[O-])o1,inactive,49.1,91.4,inactive,283,inactive
COc1ccccc1-n1cc([C@@H]2C[C@H]3CN(c4ccccc4)C(=O)[C@]34CCCN24)cn1,inactive,71.8,119,inactive,293,inactive
CCOc1cccc(Nc2cc3n(c(=O)n2)CCc2cc(OC)c(OC)cc2-3)c1,inactive,32,71.9,inactive,186,inactive
COc1ccc(C(=O)N/C(=C\c2cccc([N+](=O)[O-])c2)C(=O)Nc2cccc(C(=O)O)c2)cc1,inactive,35.1,78.2,inactive,162,inactive
CCN1CCN(c2nc3c(c(=O)n(C)c(=O)n3C)n2Cc2cccc3ccccc23)CC1,inactive,43.1,92.2,inactive,314,inactive
Cc1ccc(Nc2cc(C(=O)O)c3ccccc3n2)c(C)c1,inactive,60.5,83.7,inactive,33.1,inactive
CCOc1ccccc1C1C(C(=O)OC)=C(N)OC2=C1C(=O)CCC2 (stereo not given),inactive,90,149,inactive,184,inactive
COc1c(C)cccc1C(=O)NC(=S)Nc1ccc2c(c1)Cc1ccccc1-2,inactive,73.4,151,inactive,144,inactive
Cc1cccc(S(=O)(=O)c2c(N)n(/N=C/c3cccnc3)c3nc4ccccc4nc23)c1,inactive,81.3,51.7,inactive,135,inactive
O=[N+]([O-])c1cc(Br)c(O)c(C=Nc2ccc(N3CCOCC3)cc2)c1,inactive,30.7,79.8,inactive,218,inactive
